Compound activity from PubChem BioAssay.
Ins promoter up – MIN6 insulin promoter up-regulation. z-score at 5 µM. MIN6 insulin promoter-GFP reporter, high-content imaging; active compounds read high. 190,000 compounds, 0.3% hits;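 active = z-score above 3 at 5 µM with at least 500 cells counted in the well; inconclusive = wells under 500 cells, flagged as cytotoxic or low count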
WT yeast gro inh – growth inhibition of WT yeast, mitochondrial fusion screen. AID 1362. inhibition, % at 10 µM. mitochondrial fusion phenotypic screen, WT strain. 190,000 compounds, 2.1% hits; in the data active = inhibition above about 58%; tested in S. cerevisiae
ROMK mod – modulators of human ROMK potassium channel. Tet-inducible ROMK, thallium flux fluorescence; actives lie on both sides. P48048. 130,000 compounds, 2% hits. B-score at 10 µM;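 active = signal ratio slope over the read window, or its plate-corrected B-score, at least 3 SD from the plate mean, either direction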;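 also: B-score of the F/F0 ratio slope over 7 to 12 s after thallium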
Target sequence (P48048 whole entry, looked up): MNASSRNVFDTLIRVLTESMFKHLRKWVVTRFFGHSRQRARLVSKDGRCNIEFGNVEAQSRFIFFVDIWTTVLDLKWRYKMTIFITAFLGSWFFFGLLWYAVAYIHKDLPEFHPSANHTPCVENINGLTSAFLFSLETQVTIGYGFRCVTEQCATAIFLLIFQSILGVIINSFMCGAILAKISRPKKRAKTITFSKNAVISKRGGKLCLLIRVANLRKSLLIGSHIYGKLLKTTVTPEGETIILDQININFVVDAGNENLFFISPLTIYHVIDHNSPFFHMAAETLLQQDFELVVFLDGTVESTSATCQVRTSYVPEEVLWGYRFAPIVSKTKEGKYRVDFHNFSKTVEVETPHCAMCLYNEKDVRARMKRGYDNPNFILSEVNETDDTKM
Insulin prom inh – TRM-6 insulin promoter activity inhibition; TRM-6 cells (human fetal islet line), insulin promoter-eGFP reporter, imaging; reporter expression induced with tamoxifen; inhibition, % at 2 µM; 130,000 compounds, 0.9% hits; AID 1273;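 active = inhibition above the mean plus 3 SD, with well images judged a real hit on visual review, cut at about 60% in these data, passing the limit was not always enough; inconclusive = inhibition over the cutoff but images rejected on review; inactive = inhibition not above the cutoff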
Lmaj promast – inhibitors of Leishmania major promastigote growth; 200,000 compounds, 9% hits; inhibition, % at 10 µM; Leishmania major promastigotes, resazurin fluorescence viability; in the data active = inhibition above about 50%;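 also: promastigotes grown with compound for 44 hours at 28 °C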
Cl transport mod – modulators of human KCC2 chloride dependent transport; AID 1456; KCC2 cells, thallium flux FluoZin-2 fluorescence; B-score of Tl+ flux slope (higher = more flux/activation; lower = inhibition) at 10 µM; 190,000 compounds, 2.2% hits;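 active = thallium flux slope and its plate-corrected score both differing from the plate sample mean at a set confidence after two filtering rounds, in either direction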;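 also: slope of fluorescence scaled to starting intensity during 10 to 20 s after thallium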
KCC2 secondary – confirmation of human KCC2 transport modulators | shares compounds with Cl transport mod | HEK293-KCC2, thallium flux, FluoZin2 fluorescence; active compounds read high | normalised thallium flux (F/F0 slope) at 10 µM | 3,700 compounds, 15% hits;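 active = thallium flux slope above the same plate's solvent-only control mean plus 3 SD; inconclusive = the two replicate wells disagree; inactive = no significant difference from solvent-only control wells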
KCC2 bumet counter – thallium flux persisting under bumetanide in KCC2 cells, counter-screen secondary assay | AID 1714 | shares compounds with Cl transport mod | normalized thallium flux at 10 µM | HEK293-KCC2 + bumetanide/ouabain, thallium flux FluoZin2; active compounds read high | 3,700 compounds, 49% hits;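 active = thallium entry rate above the same plate's blocked-transporter control wells by more than 3 SD; inconclusive = the two repeat wells disagree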;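 also: raw slope of fluorescence over initial fluorescence between 10 and 20 s after thallium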
KCC2 sec2 – KCC2 (human) modulation, second secondary assay; normalized thallium flux at 10 µM; shares compounds with Cl transport mod; 3,700 compounds, 23% hits; HEK293-KCC2, thallium flux FluoZin2 fluorescence; actives lie on both sides; F/F0 rise rate, 10–20 s post-thallium;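 active = thallium flux slope more than 3 SD above or below the plate's solvent-only control mean, mostly below; inconclusive = the two repeat wells disagreed; inactive = no significant shift from solvent-only controls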;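 also: raw slope with 0.1% DMSO as baseline and bumetanide as block control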
HEK counter1 – acts in parental HEK cells, KCC2 counter-screen; shares compounds with Cl transport mod; HEK293 parental cells, thallium flux FluoZin2, ouabain; baseline-ratio fluorescence slope, 10–20 s after thallium; thallium flux rate (normalised fluorescence) at 10 µM; 3,700 compounds, 46% hits; AID 1716;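 active = thallium flux rate significantly above the same plate's solvent-only control wells, beyond their mean plus 3 SD; inconclusive = the two replicate wells gave conflicting results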
KCC2 retest ouab – modulates human KCC2 on retest with ouabain; shares compounds with Cl transport mod; HEK293-KCC2, thallium flux FluoZin2 fluorescence; bidirectional: low = inhibitor, high = activator; raw Tl+ flux slope (below DMSO = inhibition, above = activation) at 10 µM; 3,700 compounds, 48% hits; AID 1717;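 active = thallium flux slope beyond 3 SD from same-plate DMSO control mean in most replicates, usually higher, sometimes lower; inconclusive = repeat tests gave conflicting results; inactive = no significant difference from controls in most replicates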;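 also: slope of initial-normalized fluorescence between seconds 10 and 20 after thallium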
HEK293 Tl flux2 – counter-screen for KCC2 modulators: effect in parental HEK293 cells. 3,700 compounds, 33% hits. thallium flux FluoZin-2 fluorescence slope. thallium flux slope at 10 µM. AID 1718. shares compounds with Cl transport mod;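 active = thallium flux slope above the same plate's solvent-control mean plus 3 SD in both duplicate wells; inconclusive = duplicate wells that disagreed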;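 also: run without ouabain in cells lacking the KCC2 cotransporter; slope of fluorescence scaled to its starting value between 10 and 20 s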
The depositor's hits bear a star; ? = inconclusive; / = no result given. Only some compounds are listed: those with a hit (about 12% of all), similar ones and a draw of the others.

SMILES	Ins promoter up	WT yeast gro inh	ROMK mod	Insulin prom inh	Lmaj promast	Cl transport mod	KCC2 secondary	KCC2 bumet counter	KCC2 sec2	HEK counter1	KCC2 retest ouab	HEK293 Tl flux2
O=C(Cn1cnc2c(nnn2-c2ccccc2)c1=O)NCCc1ccccc1	0.43	-11	/	-100	-11	-4.3*	0.007	0.0051	0.023*	0.0073	0.014*	0.01
COc1ccc(NC(C)=O)cc1NC(=O)CSc1nnc(-c2ccccn2)n1C	-0.44	8	/	-17	-2	1.2	/	/	/	/	/	/
O=C(N/N=C/c1ccccn1)c1cc(-c2ccc(Cl)cc2)nc2ccccc12	0.31	62	0.9	-7	98*	7.5*	?	0.042*	0.033	0.018*	0.027	?
O=C(O)c1ccc(CSc2nnc(COc3ccc(Cl)cc3Cl)o2)cc1	0.77	-15	/	/	-8	-3.1*	0.0061	?	0.027	0.0067	0.017	0.0095
S=c1[nH]nc(-c2ccco2)n1/N=C/c1ccccc1Cl	1.1	-4	/	/	-5	10*	0.012*	0.036*	0.037	0.018*	0.041*	0.012*
CNC(=O)CN(c1cccc(Br)c1)S(C)(=O)=O	/	-4	0.74	53	-6	1.8	0.015	0.0045	0.027	0.0074	0.016	0.011
CCn1c(=O)c(C(=O)NC(C)C)c(O)c2ccccc21	0.97	2	-0.38	-55	3	0.84	/	/	/	/	/	/
C=CCN1C(=O)/C(=C/c2ccc(OC(C)=O)c(OCC)c2[N+](=O)[O-])SC1=S	0.78	97*	0.58	25	91*	-3.4*	0.0058*	0.0067	0.031	0.005*	?	0.01
CN1CCN(C(c2cccc(C(F)(F)F)c2)c2nnnn2C(C)(C)C)CC1 (stereo not given)	0.47	6	/	-35	-5	-0.18	/	/	/	/	/	/
Cc1cc(C(=O)Nc2ccc(Cl)cc2)c(C)n1-c1ccccc1	-1.4	/	/	/	/	-0.82	/	/	/	/	/	/
Cc1ccc(S(=O)(=O)N(CC(=O)N2CCC(C)CC2)c2ccccc2)cc1	0.99	2	/	-8	6	-0.098	/	/	/	/	/	/
COc1ccc(C(=O)NC(=S)NCc2ccco2)cc1	-0.24	/	0.3	/	/	6.8*	0.011	0.015*	0.032	?	?	0.012
O=C(OCC(=O)N1c2ccccc2Sc2ccccc21)c1ccc[n+]([O-])c1	-0.4	-8	0.14	25	-6	0.0061	/	/	/	/	/	/
COCCNC(=S)N/N=C(\C)c1ccc2cc(OC)ccc2c1	3.4*	54	-1.9	-7	11	11*	0.0076	0.035*	0.033	0.014*	0.032*	0.011
C=CCn1c(O)c(N=NC(=S)Nc2ccc(OC)cc2)c2ccccc21	-0.79	4	1.3	0	87*	53*	0.0065	0.061*	0.064*	0.059*	0.058*	0.05*
O=C(COc1cccc(Br)c1)N/N=C/C(=O)c1ccccc1	-0.73	8	-0.29	14	0	5.9*	0.0055	0.014*	0.032	0.012*	?	0.015*
O=c1c(/C=N/OCc2ccc(Cl)cc2Cl)c[nH]n1-c1cccc(Cl)n1	0.61	56	0.99	/	-11	37*	0.0081	0.077*	0.075*	0.071*	0.073*	0.066*
COc1ccc(OC)c(NC(=O)C2CCN(Cc3cnn(-c4ccccc4)c3-n3cccc3)CC2)c1	-1.3	7	-1.6	-13	11	0.37	/	/	/	/	/	/
Cc1ccnc(Nc2nc3ccccc3o2)n1	-0.34	34	/	?	-9	0.98	/	/	/	/	/	/
